Test results: ChEMBL document CHEMBL3988442, “University of Dundee, Small-Polar-MMV Screening Library” (2021)
The campaign covered roughly 48,000 compounds. About 13,000 (27%) showed an effect of 50% or more. This is one part of the list.

system: Wolbachia pipientis; experiment: Anti-Wolbachia Cell-Based Screen; type: functional; set-up: scale not given: in the data most compounds retested in dose-response had high values; details: 5 µM

Structure (SMILES) | Percent Effect [%]
O=C(CN1CCc2[nH]c3ccccc3c2C1)NCc1ccco1 | -4.019
CCn1cc(S(=O)(=O)NCC(OC)c2ccccc2)cn1 (stereo not drawn) | 8.527
Cc1cccc(-c2ccc(C(=O)NCCN3CCOCC3)c(=O)[nH]2)c1 | 3.561
CCc1ccc2c(C3CN(CC4CCC4)C3)ncn2c1.O=C(O)C(F)(F)F | 1.201
O=C(O)[C@@H]1CN(C2CCOCC2)C[C@H]1C1CC1 | 12.44
NC(=O)CN1CC2(CCC1=O)CCN(Cc1cc(F)ccc1Cl)CC2 | 6.267
Cc1ccsc1CCNC(C)C(=O)NC1CCCC1 (stereo not drawn) | 3.624
Cc1nn(C)c(C)c1C1CCCN1c1ncnc2c1CCC2 (stereo not drawn) | 10.31
NC(=O)c1ccc(S(=O)(=O)NC(=O)COc2ccc3c(c2)CCC3)cc1 | -8.361
Cn1cc(C(=O)N2CCCC(n3cncn3)C2)ccc1=O (stereo not drawn) | -4.437
CCN(CC)C(=O)Cn1ccc2cc(NC(=O)C3CCCO3)ccc21 (stereo not drawn) | -12.1
Cc1nc(C2CCCN2CCc2cccs2)no1 (stereo not drawn) | -9.357
Cc1noc(C)c1CNS(=O)(=O)N(C)Cc1ccccc1Br | -0.1877
CN(Cc1n[nH]c2c1CCC2)C(=O)c1cccc(CCC(C)(C)O)c1 | 10.18
Cc1c(C(C)NC2CSCCSC2)cnn1-c1ccc(F)cc1F (stereo not drawn) | -0.1798
Cc1nc(NC(=O)C(C)N2CCN(c3ncccn3)CC2)sc1C (stereo not drawn) | -4.452
CCc1nnc(CN(C)Cc2cccc(C(=O)Nc3ccnn3C)c2)o1 | -8.218
COc1cc(CNCCn2cc(C)cn2)c2c(c1)CC(C)O2 (stereo not drawn) | -8.791
COCc1cncc2c1CCN(C(=O)c1ccc(C#N)cc1)C2.O=C(O)C(F)(F)F | 122.8
COc1ccc(N2CCC(N(C)C(=O)C(C)SC)CC2)cc1 (stereo not drawn) | 1.657
CN(C)c1cc2c(nn1)CCN(C(=O)C1COc3ccccc3C1)C2 (stereo not drawn) | -4.709
COc1ccccc1C(=O)N1CCCC1c1ncc2c(n1)CCNC2.Cl (stereo not drawn) | 126.5
CC(C#N)CNS(=O)(=O)c1ccc(Br)c(F)c1 (stereo not drawn) | 3.318
Cc1noc(C)c1CN(C)CC(=O)/N=c1\cc[nH]n1C(C)C1CC1 (stereo not drawn) | -5.789
Cc1ccc(F)c(C(=O)N2C[C@@H](C(=O)O)[C@H](c3ccccc3)C2)c1Cl | 13.68

Structure (SMILES) | Percent Effect [%]
CC(C(=O)O)N1CCc2onc(-c3ccc(F)c(F)c3)c2C1 (stereo not drawn) | -3.454
CCc1ccc(CN2C[C@@H]3OCCN(c4ccnc(N(C)C)n4)[C@@H]3C2)o1.O=C(O)C(F)(F)F | 11.89
CC(C(=O)N1CCN(c2cnccn2)CC1)n1cncn1 (stereo not drawn) | -0.9189
CCN(CC)C(=O)C1CCC(=O)N(CCc2cccc(F)c2)C1 (stereo not drawn) | 5.387
Cc1ccc(NC(=O)NC(C)(C)c2noc(C)n2)cc1 | -4.171
CCC(=O)N1CCC1c1cc(NC2CCCC2)nc(C)n1 (stereo not drawn) | 124.3
Cc1nc2c(c(Nc3ccccn3)n1)CN(S(C)(=O)=O)CC2 | 109
CNC(=O)CCNC(=O)CCc1c(C)nc2cc(O)nn2c1C | 99.53
CC(=O)N1CCS(=O)(=O)[C@@H]2CCN(S(=O)(=O)CC(C)C)CC[C@@H]21 | 8.105
Cc1nccc(C2CN(Cc3cc[nH]n3)CCO2)n1 (stereo not drawn) | -9.06
Cc1noc(-c2cccnc2N(C)Cc2cc(C)on2)n1 | 2.996
Cn1cc(C(=O)NC[C@@H]2OC[C@H]3CN(S(C)(=O)=O)CC[C@H]32)cn1 | -9.663
CCCS(=O)(=O)CCN1CCOC(c2ccsc2)C1 (stereo not drawn) | -6.167
COc1cc2nc(C)n(CC(=O)O)c(=O)c2cc1OC | 17.35
CCC(C)(C)NC(=O)COC(=O)c1cc(C)ccc1NC(=O)N(C)C | -1.36
CN(CC(=O)N(C)C1CCCCC1)Cc1nc2ccccc2c(=O)[nH]1 | -1.325
Cn1c(C(F)(F)F)nn(CCNC(=O)c2cnc3ccccc3n2)c1=O | 1.982
CCS(=O)(=O)Nc1cnn(Cc2cccc(F)c2)c1 | 105.7
Cn1cc(C(=O)N2CC[C@@]3(O)CCN(C(=O)C4CCC4)C[C@H]3C2)cn1 | -11.15
COc1ccc(-n2cnnc2SCC(C)(C)O)cn1 | -5.422
Cc1cc(C2CCNCC2)nc(-c2ccsc2)n1.Cl | 168.5
COC[C@@H]1CC[C@H]2[C@H](CCN2S(=O)(=O)Cc2ccccc2)O1 | 24.17
Cc1nc(O)cc(C2CCN(Cc3cccc(F)c3F)C2)n1.O=C(O)CC(O)(CC(=O)O)C(=O)O (stereo not drawn) | -5.944
CN(CCCN1CCOCC1)[C@@H]1c2ccccc2C2(CCNCC2)[C@H]1O | 1.971
CCCNC(=O)C(C)n1nc(-c2ccc(C)o2)cc(N)c1=O (stereo not drawn) | 87.57

Structure (SMILES) | Percent Effect [%]
CC(C)CN(Cc1ccc(-n2cncn2)cc1)Cc1ccccn1 | 111.5
CCCC(=O)NC1CCCN(C(=O)c2ccc(C)nc2)C1 (stereo not drawn) | -3.666
CC(C)CC(CCO)CNC(=O)N1CCOC2(CCCC2)C1 (stereo not drawn) | 9.888
N#Cc1nccnc1N1CCN(CCOCc2ccccc2)CC1 | 4.216
CCOc1ncccc1NC(=O)N1CCN(c2cccc(C)c2C)CC1 | -4.888
CC1CC2(CCN(C(=O)c3c[nH]cn3)CC2)c2ccccc21 (stereo not drawn) | 62.95
CCCN1CCC(c2nc3ccc(-c4cccc(F)c4)cn3n2)CC1.O=C(O)C(F)(F)F | 109.7
Cc1cnn(CC(C)NCc2csc(-c3cnn(C)c3)n2)c1 (stereo not drawn) | 15.88
Cc1cccc(C)c1-n1nnnc1C1(NCc2ccco2)CCCC1 | 75.79
COc1ccccc1-n1cc(C(=O)NCCCn2nc(C)nc2C)cn1 | 95.25
CC(NCc1cnc(C2CCC2)s1)c1ccc(-n2cccn2)cc1 (stereo not drawn) | -14.42
CN(C)c1ncc(-c2cc(C(=O)NCCC#N)n(CC3CC3)c2)cn1.O=C(O)C(F)(F)F | 101.1
CCCn1ccc2cc(NC(=O)NCCn3cnnc3CC)ccc21 | -13.76
Cn1cc(CN2CCC(F)(F)C3(CCN(c4cccnc4)C3)C2)cn1.O=C(O)C(F)(F)F.O=C(O)C(F)(F)F (stereo not drawn) | 116.7
Cn1cc(C2(C)CN(Cc3ccc(Cl)c(F)c3)CCO2)cn1 (stereo not drawn) | -1.471
Cc1cc(C)c2c(N(C)CC3CCN(CC(C)C)C3)ncnc2n1 (stereo not drawn) | 16
CC(C)Cc1cc(NC(=O)N2CCC(Oc3cccnc3)C2)n(C)n1 (stereo not drawn) | -4.031
Fc1ccc(-c2nnc(CN3CCn4c(nnc4C4CC4)C3)o2)cc1 | -8.144
CN(C)C1CCCN(Cc2cccc(Cn3cccn3)c2)CC1 (stereo not drawn) | -12.17
Cc1cc(CNC(=O)c2ccno2)c(C)o1 | 94.7
Cc1cccc(S(=O)(=O)N2C[C@@H]3C[C@@H](c4nc(C)no4)O[C@@H]3C2)c1 | 113.1
O=C1C(N2CC[C@@H](O)C2)CCCN1Cc1cccc(C(F)(F)F)c1 (stereo partly drawn) | 107.1
CN(Cc1nncn1C)c1nccc(C2CCCC2)n1 | -0.6799
